Shiga inhibitor – Shiga toxin inhibition. Vero cells, Shiga toxin protein synthesis inhibition reporter. inhibition, % at 38.7 µM. 290,000 tested, 9.2% active. AID 2315; in the data active = inhibition mostly above about 28%, no sharp cut-off; inactive = mostly below about 43%; note: 0% is about no effect
Marburg entry inh – blocks Marburg virus binding to or entry into cells; 300,000 tested, 1.8% active; Marburg virus pseudotyped entry inhibition, cell reporter; AID 540276; Potency, µM (titrated, usually from 37.8 µM), for the others: at the highest dose activity change, negative = inhibition, actives largely listed as inhibitors; calls by dose curve; tested in HEK293 cells; note: potency is the fitted concentration of half-maximal effect; % is set by controls: 0 for no effect and ±100 for the full control effect
Pf growth 96h – P. falciparum growth inhibition at 96 hour, primary screen for plastid delayed-death inhibitors; AID 504834; 320,000 tested, 6.9% active; Potency, µM (titrated, usually from 28.7 µM), without a hit: at the top dose activity change, negative = inhibition, hits mostly inhibitors; P. falciparum luciferase reporter growth, 96 h; note: potency is the fitted concentration of half-maximal effect; % is set by controls: 0 for no effect and ±100 for the full control effect
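P. falciparum expressing integrated firefly luciferase, in erythrocytes at 2% hematocrit, 0.05% parasitemia, incubated with compounds 96 h at 37 C, 5% CO2. Growth inhibition read as loss of luminescence; two-generation exposure targets delayed-death apicoplast inhibitors.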
Lassa entry inh – inhibitors of Lassa virus binding or cell entry; Potency, µM (doses to about 37.9 µM), inactives show at the top dose activity change, negative = inhibition, usual class: inhibitors; AID 540256; 300,000 tested, 1.2% active; Lassa virus pseudotype entry inhibition, cell reporter; calls by dose curve; tested in HEK293 cells; note: potency is the fitted concentration of half-maximal effect; % is set by controls: 0 for no effect and ±100 for the full control effect; nearly all actives have a fitted effect of over 50% in size
Pf growth 48h – inhibits P. falciparum growth in the first generation, 48 h. P. falciparum luciferase growth in erythrocytes, 48 h. Potency, µM (series often up to 28.7 µM), for the others: top-dose activity change, negative = inhibition, actives largely listed as inhibitors. 310,000 tested, 5.9% active; note: potency is the fitted concentration of half-maximal effect; % is set by controls: 0 for no effect and ±100 for the full control effect
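Firefly luciferase activity from engineered P. falciparum reports growth; inhibitors lower the luminescent signal. Cultures contained 2% hematocrit erythrocytes at 0.1% final parasitemia.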
Cycloheximide cs – affects cycloheximide protein synthesis inhibition readout, counter-screen. cell reporter, cycloheximide protein synthesis inhibition counterscreen. 300,000 tested, 12% active. max response, %. AID 2314; in the data active = max response mostly above about 13%, no sharp cut-off; inactive = mostly below about 14%; note: read at 38.3 µM for the half of the compounds with a filed dose; 0% is about no effect
* = called active by the depositor; i = inactive; ? = inconclusive; . = no result given; + = active, no number; [ ] = dose if it differs, or a comment. Rows were chosen to be rich in hits. Some 19% of all compounds tested hit in one or more screens of this group. Unless noted, calls come from the whole dose curve; as a rule, active = well fitted inhibition curve with a large enough effect; inconclusive = small, poorly fitted or top-dose-only effect, or another doubt; inactive = no such curve, though single readings can be large or run the other way.

SMILES	Shiga inhibitor	Marburg entry inh	Pf growth 96h	Lassa entry inh	Pf growth 48h	Cycloheximide cs
COCC1CCN(C(=O)CCc2nnc(C3(c4ccc(Cl)cc4)CCC3)o2)CC1	33	4%	0%	8%	?	15*
c1csc(-c2nnc(N3CCCCCC3)c3ccccc23)c1	77*	?	-29%	-11%	4%	15*
CC(C)(C)NC(=O)c1ccc2c3c(cccc13)CC2	33	12%[46.1 µM]	-40%	14%	-26%	12
Cc1ccc(OCCN2C(=O)c3ccccc3C2=O)c(C)c1	-4	-3%	5%	-5%	6%	6
COc1cc(/C=N\NC(=O)CN2CCOCC2)ccc1OCC(=O)Nc1ccc(C)c(C)c1	35*	0%	9.3µM*	2%	?	14*
Cc1ccc(N(C(=O)CCC(=O)Nc2nccs2)C(C(=O)NC(C)(C)C)c2ccc(O)cc2)cc1 (configuration not stated)	-17	8.9µM*	8.3µM*	-15%[46.1 µM]	?	3
CCOc1ccc(NC(=O)C2CCCN(S(=O)(=O)c3ccc4c(c3)CCCN4C(C)=O)C2)cc1 (configuration not stated)	-4	.	?	.	12µM*	9
Cc1c(/C=N/Nc2nc3ccccc3[nH]2)c2ccccc2n1C	76*	?	0.47µM*	?	0.52µM*	24*
OC1CCCN(Cc2ccc3c(c2)Cc2ccccc2-3)C1 (configuration not stated)	45	7%	0%	27%	31%	16*
COC(=O)CN1C(c2ccc(Cl)cc2)=Nc2ccc(Cl)cc2C1c1ccccc1 (configuration not stated)	12	?	3.3µM*	-30%	2.6µM*	5
O=S(=O)(Cc1cc(Sc2ccc(Cl)cc2)nc(-c2ccccc2)n1)c1ccccc1	45	?	?	-7%	.	-1
O=[N+]([O-])c1ccccc1N/N=C1\CC2CC=CC12 (configuration not stated)	108*	.	31%	.	56%	31*
CC(C)CC(=O)NC(=S)Nc1ccc(Cl)cn1	119*	?	38%	19%	-4%	34*
O=C(OCc1ccccc1)c1ccc(NCc2cc(O)ccc2O)cc1	.	?	.	2.5µM*	.	.
COc1ccccc1C1(O)CCN(CC(=O)Nc2nc(-c3ccccc3)cs2)CC1	17	?	-19%	5.6µM*	-2%	1
Cc1cccc(OCc2nnc(SCC(=O)N(C(C)C)C(C)C)n2Cc2ccco2)c1C	-13	?	?	-15%	12µM*	1
O=C(Nc1nccs1)c1sc2cc(Cl)ccc2c1Cl	63*	?	i	?	157%	39*
Cc1ccc(Cn2c(SCC(=O)NCc3ccc(Cl)cc3)nc3ccsc3c2=O)cc1	.	.	.	6%[46.1 µM]	.	.
COC(=O)Cn1cnc2c(nnn2-c2ccc(F)cc2)c1=O	-1	.	110%	.	37%	-4
O=C(CSCc1ccc(Cl)cc1)Nc1ccccc1C(=O)N1CCOCC1	-17	27%	23%	6%	7%	-6
COc1ccc(NC(=O)CC2CCCC2)cc1S(=O)(=O)N1CCCCC1	-5	-1%	?	10µM*	-7%	-1
O=c1[nH]c(/C=C\c2ccccc2F)nc(O)c1[N+](=O)[O-]	.	.	13µM*	.	-9%	7
O=C(COC(=O)c1ccccc1NC(=O)c1ccco1)NC1CC1	-3	.	-3%	.	15%	6
CC1Sc2ccc(S(=O)(=O)N3CCC(C(N)=O)CC3)cc2NC1=O (configuration not stated)	-3	12%[46.1 µM]	?	28%[46.1 µM]	12%	-2
N#C/C(=C\c1ccncc1)c1ccccn1	6	?	10µM*	-26%	?	2
SMILES	Shiga inhibitor	Marburg entry inh	Pf growth 96h	Lassa entry inh	Pf growth 48h	Cycloheximide cs
Cc1c(NC(=O)c2ccc(NS(=O)(=O)c3cccc([N+](=O)[O-])c3)cc2)c(=O)n(-c2ccccc2)n1C	.	1%	.	0%	.	.
COc1ccc2c(=O)c(C(=O)NCCc3ccc(OC)c(OC)c3)c[nH]c2c1	-9	7.3µM*	?	?	10µM*	-1
CC(=O)c1cccc(NS(=O)(=O)c2c(C(=O)N3CCCCCC3)c(C)n(C)c2C)c1	.	.	.	-2%[46.1 µM]	.	.
CCN(CC)S(=O)(=O)c1cccc(C(=O)N[C@H](C(=O)Nc2nc3ccccc3s2)C(C)C)c1	19	-20%	?	?	0%	17*
Cc1ccsc1C(=O)NNC(=S)NCC(C)C	9	10%	.	24%	13%	0
Cc1sc2ncnc(SCC(=O)c3ccc4c(c3)OCCO4)c2c1-c1ccccc1	4	-15%	0%	-10%	?	0
O=C(c1ccc([N+](=O)[O-])s1)N1CCCc2ccccc21	-8	?	-20%	?	?	-3
O=C(O)COc1ccccc1/C=C1\SC(=O)N(Cc2ccc(F)cc2)C1=O	8	?	34%[5.75 µM]	-5%[46.1 µM]	-7%	8
Cc1nnc(SCC(=O)Nc2cccc(S(=O)(=O)NC3=NCCCCC3)c2)n1Cc1ccccc1	-4	5%	-19%	2%	-17%	-1
COC(=O)C1=C(C)NC(=O)NC1c1ccc(-c2ccc(Cl)cc2)o1 (configuration not stated)	-6	.	?	.	-15%	1
O=C(O)c1ccc(COc2ccc(Cl)cc2)o1	42	21%	0%	?	35%	24*
O=C(C[N+]12CCC(CC1)C(CO)C2)c1ccc(Br)cc1 (configuration not stated)	27	5%[46.1 µM]	-25%	3%[46.1 µM]	-14%	7.3*
COP(=O)(OC)Oc1ccc(C(O)C(Cl)(Cl)Cl)cc1 (configuration not stated)	5	2%	24%	-22%	9%	-1
COc1ccc(CC(=O)NCC2CCCN(Cc3ccccc3OC)C2)cc1 (configuration not stated)	-22	.	-3%	.	-34%	-1
CN(C)/C=C1\C(=O)N(c2ccc(Cl)cc2)CS1(=O)=O	86*	?	127%	7%	39%	36*
Cc1ccc(NC(=O)CNC(=O)OCc2ccccc2)cc1C	10	-7%[46.1 µM]	-22%	?	7%	8
COc1cc(/C=C/c2ccc3cccc(O)c3n2)c(Br)cc1O	93*	.	21%	.	?	40*
O=C(Cn1nnc(-c2ccc(OCc3ccccc3F)cc2)n1)N1CCOCC1	+	?	.	6%	92%	21*
O=C(N/N=C/c1cccs1)c1ccc(NC(=O)c2ccccc2Cl)cc1	-6	?	-9%	5%	-17%	5
CCOc1ccc(S(=O)(=O)N2CCC(C(=O)NC3CC3)CC2)cc1Cl	4	-1%	-4%	-15%	?	-6
CCn1nc(C(=O)Nc2ccc(C)c(C)c2)c(Cl)c1Cl	-2	1%	102%	?	-14%	14
Cn1c(N)c(C(=O)CSc2nnc(NC3CCCCC3)s2)c(=O)n(C)c1=O	.	1%[46.1 µM]	1.3µM*	7%	?	.
Cc1ccc(Nc2nnc(SCC(=O)Nc3cccc(S(=O)(=O)NC4=NCCCCC4)c3)s2)cc1	18	-1%	?	?	7%	15*
Cc1ccc(-n2c(C)cc(/C=C3/C(=O)NC(=O)N(Cc4ccco4)C3=O)c2C)cc1	-6	4%	?	7%	-21%	-1
Cc1ccc(C(=O)N=c2sccn2C)cc1C	-16	?	-8%	?	10%	-2
CCC1Oc2ccc(C)cc2N(CC(=O)N2CCOCC2)C1=O (configuration not stated)	18	15%[46.1 µM]	?	8%[46.1 µM]	2%	-5
O=C(COC(=O)C1CC1)Nc1ncc(C(F)(F)F)cc1Cl	-6	15%[46.1 µM]	-2%	10%[46.1 µM]	13%	9
Cc1ccc(C(=O)CSc2nnc(-c3ccccc3)n2-c2ccccc2)o1	-2	-6%	?	?	-11%	-4

Bioassay records (PubChem BioAssay)
